Experimental data from PubChem BioAssay AID372 (MTDP, 2006).
About 770 (0.77%) of roughly 100,000 compounds were called active. This excerpt belongs to a sample that is enriched for actives. Unmarked numbers belong to inactive results. No stated cut-off is given here; in the data, active means inhibition above about 50%; inactive means the rest.

What follows are molecules tested against Gag-Pol polyprotein (Human immunodeficiency virus type 1 group M subtype B (isolate HXB2)) (UniProt P04585) (assay: RNase H inhibition, HIV 1 Gag Pol polyprotein, FRET biochemical assay, screening (AID 372)). Settings: HIV-1 RT RNase H, FRET RNA/DNA substrate fluorescence; at 10 µM; stronger effect = higher value.
For `COC(=O)C1=C(C)N(C)C(=O)NC1c1cc2c(cc1[N+](=O)[O-])OCO2` (stereo not drawn), the inhibition was 3%. In the case of `Oc1ccc(/C=N/Nc2nncc(-c3ccccc3)n2)cc1`, the inhibition is reported as 5%. For `O=C(Nc1c(-c2ccccc2)c2cc(Br)ccc2[nH]c1=O)c1cccc(Cl)c1`, the inhibition was 23%. In the case of `Cc1ccc(N2C(=O)C3C4C=CC(O4)C3C2=O)c(C)c1` (stereo not drawn), the inhibition is reported as 5%. `CC(=O)N(C)c1ccc(NC(=O)/C=C/c2ccccc2)cc1` showed an inhibition of 9%. With `CC1=C(C(=O)Nc2ccc(C)cc2)C(c2ccc(Br)cc2)NC(=S)N1` (stereo not drawn) the inhibition was 10%. `CCOC(=O)C1=C(C)N=c2s/c(=C/c3ccc(-c4cc([N+](=O)[O-])ccc4OC)o3)c(=O)n2C1c1cccs1` (stereo not drawn) was tested, and the inhibition was 8%. In the case of `COc1ccc(NC(=O)/C(C#N)=C/c2cn(CC(=O)Nc3ccccc3)c3ccccc23)cc1`, the inhibition is reported as 59% (active). In the case of `COc1ccc(S(=O)(=O)n2nnc3ccccc32)c2ccccc12`, the inhibition is reported as 55% (active). Work on `Cc1sc(NC(=O)C2C3C=CC(C3)C2C(=O)O)c(C(N)=O)c1C` (stereo not drawn) yielded an inhibition of 6%. Work on `CCOc1ccc(NC(=S)NC(=O)c2ccccc2)c([N+](=O)[O-])c1` yielded an inhibition of 11%. With `CCOC(=O)c1c(NC(=O)c2ccc(S(=O)(=O)N3CCCCCC3)cc2)sc2c1CCC2` the inhibition was 6%. In the case of `COc1ccc(/C=C2\SC(=S)N(c3cccc(F)c3)C2=O)cc1O`, the inhibition is reported as 7%. `CCC(=O)N(Cc1ccco1)C1CC(=O)N(c2ccccc2)C1=O` (stereo not drawn) showed an inhibition of 0%. In the case of `CCOC(=O)C1=C(C)N=c2s/c(=C\c3ccc(O)c(OC)c3)c(=O)n2C1c1cc(OC)ccc1OC` (stereo not drawn), the inhibition is reported as 0%. With `CC1=NN(c2ccc(C)cc2)C(=O)/C1=C/c1ccc(-c2ccc(Cl)c(C(=O)O)c2)o1` the inhibition was 24%. Work on `COc1cc(/C=C2\SC(=S)N(NC(=O)c3ccccc3Br)C2=O)ccc1O` yielded an inhibition of 18%. `O=C(Nc1ccc2oc(-c3cccc4ccccc34)nc2c1)c1cc([N+](=O)[O-])ccc1Cl` was tested, and the inhibition was 21%. `COc1ccc(/C=C/C(=O)N2c3ccc(C)cc3-c3c(ssc3=S)C2(C)C)cc1` showed an inhibition of 20%. Molecule `COC(=O)C1CN(S(=O)(=O)c2ccccc2)CCN1S(=O)(=O)c1ccccc1` (stereo not drawn) has an inhibition of 2%. `O=C1/C(=C\c2ccc(O)c(O)c2)SC(=S)N1c1cccc(C(F)(F)F)c1` was tested, and the inhibition was 48%. `O=C(Nc1ccc(O)cc1)c1ccc2c(c1)C(=O)N(c1ccccn1)C2=O` showed an inhibition of 13%. `Cc1ccc(C(=O)Nc2ccc(Nc3ccccc3)cc2)cc1[N+](=O)[O-]` was tested, and the inhibition was 15%. With `Cc1ccc(N2NC(=O)/C(=C/c3ccc(O)c(O)c3)C2=O)cc1` the inhibition was 51% (active). `COc1ccc(N2C(=O)/C(=C/c3cccn3-c3ccccc3)C(=O)NC2=S)cc1` was tested, and the inhibition was 54% (active). With `Cc1ccccc1NC(=O)c1c(NC(=O)c2ccco2)sc2c1CCC(C)C2` (stereo not drawn) the inhibition was 51% (active). `Cc1ccc(NC(=O)CN(c2ccc(Br)cc2)S(=O)(=O)c2ccccc2)cc1Cl` gave an inhibition of 7%. With `Cc1ccc(N2NC(=O)/C(=C/c3ccc(Br)cc3)C2=O)cc1C` the inhibition was 15%. Work on `Cc1ccc(-c2nc3ccccc3o2)cc1NC(=O)COc1ccccc1` yielded an inhibition of 8%. `COc1cc(OC)cc(C(=O)Nc2ccc3oc(-c4ccc(I)cc4)nc3c2)c1` showed an inhibition of 16%. `CCC(c1ccccc1)c1nnc(NC(=O)Nc2ccc(Cl)cc2Cl)s1` (stereo not drawn) showed an inhibition of 12%. For `CCOc1cc(C(=S)N2CCC(C)CC2)ccc1O`, the inhibition was 50% (active). Molecule `CCOC(=O)COc1ccc(/C=C2\C(=O)NC(=S)N(c3ccc(OCC)cc3)C2=O)cc1OC` has an inhibition of 9%. In the case of `CCOC(=O)C1=C(C)N=c2s/c(=C\c3ccc(-c4cc(C)c(C)c([N+](=O)[O-])c4)o3)c(=O)n2C1c1ccccc1` (stereo not drawn), the inhibition is reported as 46%. With `O=C(O)c1ccc(-c2ccc(/C=C3\SC(=S)N(c4ccc([N+](=O)[O-])cc4)C3=O)o2)cc1` the inhibition was 49%. `O=S(=O)(N=Nc1c(O)[nH]c2ccc(Br)cc12)c1cccc2ccccc12` gave an inhibition of 9%. For `O=C1CSC(c2ccc(Cl)c(Cl)c2)N1CCc1ccccc1` (stereo not drawn), the inhibition was 7%. For `Cc1cc(C)nc(SCC(=O)N/N=C/c2c(Cl)cccc2Cl)n1`, the inhibition was 20%. For `COc1ccc2oc(C)c(C(O)c3ccccc3)c2c1` (stereo not drawn), the inhibition was 0%. `CCc1c(C)c(C#N)c2nc3ccccc3n2c1Nc1ccc(N(CC)CC)cc1` gave an inhibition of 30%. In the case of `Cc1ccc(-n2nc3ccc(NC(=O)/C=C\c4cccc([N+](=O)[O-])c4)cc3n2)cc1`, the inhibition is reported as 59% (active). `CCOc1ccc(NC(=O)CN(c2ccc(Br)cc2)S(=O)(=O)c2ccccc2)cc1` showed an inhibition of 17%. `CCOC(=O)C(=CNc1ccc(F)c(F)c1F)C(=O)OCC` was tested, and the inhibition was 10%. Work on `CCc1nnc(NC(=O)c2cnccn2)s1` yielded an inhibition of 9%. With `Cc1cc(C)c(NC(=O)C(C)Sc2nnc(-c3cccc(F)c3)n2-c2ccccc2)c(C)c1` (stereo not drawn) the inhibition was 54% (active). Molecule `Cc1cc2nn(-c3ccc(Cl)cc3)nc2cc1NC(=O)c1ccccc1C` has an inhibition of 36%. `O=C(Cn1cc(/C=C2/C(=O)NC(=O)N(c3cccc(F)c3)C2=O)c2ccccc21)Nc1ccccc1` showed an inhibition of 46%. With `Cc1n[nH]c(C)c1Sc1ccc(Cl)cc1` the inhibition was 17%. For `COc1cc(N2Cc3ccccc3C2)ccc1/C=C1\C(=O)NC(=O)N(Cc2ccco2)C1=O`, the inhibition was 51% (active). Molecule `O=C1N=c2ccc(Br)cc2=C1c1sc(=S)n(-c2ccc(Br)cc2)c1O` has an inhibition of 15%. `Cc1cccc(NC(=O)/C(C#N)=C\c2cc(C)n(-c3ccc(C)c(C)c3)c2C)c1` gave an inhibition of 10%. In the case of `CC12c3ccccc3C(C)(c3ccccc31)C1C(=O)NC(=O)C12` (stereo not drawn), the inhibition is reported as 3%. `Cc1cc(C)cc(NS(=O)(=O)c2ccc3ccccc3c2)c1` gave an inhibition of 14%. With `Cc1ccc2oc(-c3ccc(NC(=O)COc4ccc(Br)cc4)cc3)nc2c1` the inhibition was 59% (active). `Cc1ccc(N2NC(=O)/C(=C/c3cc(I)cc(I)c3O)C2=O)cc1` was tested, and the inhibition was 0%. For `C=CCOc1ccc(C=O)cc1I`, the inhibition was 25%. Work on `COc1ccc(C(=O)NC(=S)Nc2ccc(NC(=O)c3cc4ccccc4o3)c(OC)c2)cc1` yielded an inhibition of 7%. `O=C(Nc1ccc2oc(-c3ccccc3)nc2c1)c1ccc([N+](=O)[O-])o1` gave an inhibition of 6%. For `Cc1cccc(-n2sc3c(c2=S)-c2ccccc2NC3(C)C)c1C`, the inhibition was 10%. With `COc1cccc(C(=O)N2c3cc(OC)ccc3-c3c(ssc3=S)C2(C)C)c1` the inhibition was 54% (active). Work on `CCOC(=O)C1=C(C)N=c2s/c(=C\c3ccc(OC)c(Br)c3)c(=O)n2C1c1ccccc1Cl` (stereo not drawn) yielded an inhibition of 29%. In the case of `COc1ccc(OC)c(N2C(=O)NC(=O)C(=Cc3cccs3)C2=O)c1`, the inhibition is reported as 1%. For `CC(C)(C)c1cc(C(=O)Nc2nsc(-c3ccccc3)n2)cc(C(C)(C)C)c1`, the inhibition was 7%. Work on `COc1ccc(C2CC(=O)N(CCCN(C)C)C2)cc1` (stereo not drawn) yielded an inhibition of 2%. `O=S(=O)(N=C1C(Cl)=C(Cl)C(=NS(=O)(=O)c2ccccc2)C(Cl)=C1Cl)c1ccccc1` gave an inhibition of 31%. For `O=C1c2ccccc2NC(c2ccccc2O)N1c1ccc(Cl)cc1` (stereo not drawn), the inhibition was 12%. `Oc1ccc(C=Nc2ccc(Cl)c(Cl)c2)cc1O` gave an inhibition of 17%. With `COc1ccc(-n2nc3cc(C)c(N)cc3n2)cc1` the inhibition was 22%. In the case of `COc1cccc(N/C=C(\C#N)c2nc(-c3ccc(O)c(OC)c3)cs2)c1`, the inhibition is reported as 13%. With `O=C1NN(c2ccccc2)C(=O)/C1=C/c1ccc(-c2cccc([N+](=O)[O-])c2)o1` the inhibition was 31%. In the case of `CCOc1ccccc1OCCCCOc1c(Cl)cc(C)cc1Cl`, the inhibition is reported as 23%. For `O=C1/C(=C/c2ccc([N+](=O)[O-])cc2)C=C(c2ccccc2)N1c1ccc(O)cc1`, the inhibition was 54% (active). `CCOC(=O)CCCN1C(=O)S/C(=C\c2ccc(OC)cc2)C1=O` showed an inhibition of 0%. `Nc1cccc(C2=Nc3cccc4cccc(c34)N2)c1` was tested, and the inhibition was 56% (active). For `COc1ccc(C(=O)NC(=S)Nc2ccc(-c3nc4ccccc4[nH]3)cc2)cc1[N+](=O)[O-]`, the inhibition was 60% (active). `Cc1cccc(N2C(=O)NC(=O)/C(=C\c3cccn3-c3ccc(Br)cc3)C2=O)c1` showed an inhibition of 27%. Work on `CC1=C(C(=O)OCC2CCCO2)C(c2cc3c(cc2[N+](=O)[O-])OCO3)C2=C(CCCC2=O)N1` (stereo not drawn) yielded an inhibition of 6%. `CCOc1cc(C=C2C(=O)NC(=O)NC2=O)ccc1OC(=O)c1cccc2ccccc12` was tested, and the inhibition was 56% (active). For `Cc1cccc(/C=C2\C(=O)NC(=O)N(c3cccc(Br)c3)C2=O)c1`, the inhibition was 10%. For `Cc1ccc(C(=O)Nc2cc(Cl)ccc2C)c(Cl)c1`, the inhibition was 14%. In the case of `CCOC(=O)C1=C(C)N(c2ccccc2)C(=O)C1`, the inhibition is reported as 10%. For `Cc1ccc(OCCOc2ccc(Br)cc2/C=C2\SC(=S)NC2=O)c(C)c1`, the inhibition was 46%. `CCc1ccccc1NC(=O)c1nn2c(c1Cl)NC(c1ccc(C)cc1)CC2C(F)(F)F` (stereo not drawn) showed an inhibition of 9%. With `Cc1ccc(N(CC(=O)NCCOc2ccc(F)cc2)S(=O)(=O)c2ccccc2)cc1C` the inhibition was 5%. `COc1ccc(C(=O)Nc2ccc(/C=C/C(=O)c3ccccc3)cc2)cc1` showed an inhibition of 8%. With `O=C1/C(=C\c2cc3c(cc2[N+](=O)[O-])OCO3)SC(=S)N1c1ccccc1` the inhibition was 24%. In the case of `CCOC(=O)C1=C(C)NC2=C(C(=O)CC(c3ccc(OC)cc3)C2)C1c1ccc(O)cc1` (stereo not drawn), the inhibition is reported as 11%. In the case of `O=C1NC(=O)N(Cc2ccco2)C(=O)/C1=C\C=C\c1ccccc1`, the inhibition is reported as 52% (active). For `O=C1c2cccc3c([N+](=O)[O-])ccc(c23)C(=O)N1c1ccc(O)cc1`, the inhibition was 13%. Work on `CC(NC(=O)CSc1nnc(-c2cccc(F)c2)n1-c1ccccc1)c1ccccc1` (stereo not drawn) yielded an inhibition of 15%. `O=C1c2ccccc2-c2onc3ccc(Oc4ccccc4)c1c23` gave an inhibition of 2%. Work on `COc1cccc(N2C(=O)/C(=C/c3ccc([N+](=O)[O-])cc3)SC2=S)c1` yielded an inhibition of 7%. `COC(=O)C(=C/C(C)=C/c1ccco1)C(=O)OC` was tested, and the inhibition was 1%. Work on `N=C1/C(=C/c2ccc(-c3cc(Cl)ccc3Cl)o2)C(=O)N=C2SC(c3ccccc3)=NN12` yielded an inhibition of 44%. For `CCOc1ccc(N(CC(=O)NC(C)CC)S(=O)(=O)c2ccc(Br)cc2)cc1` (stereo not drawn), the inhibition was 5%. With `CCCCNCCCOc1cc(Cl)ccc1Cl` the inhibition was 57% (active). Molecule `O=C(N1CCN(c2c(F)c(F)c(C(F)(F)F)c(F)c2F)CC1)C12CC3CC(CC(C3)C1)C2` has an inhibition of 7%. In the case of `CCc1ccc2oc(-c3ccc(NC(=O)c4sc5ccccc5c4Cl)cc3)nc2c1`, the inhibition is reported as 50% (active). With `O=C1NC(=S)S/C1=C/c1cccc(OCc2ccccc2)c1` the inhibition was 29%. With `CC(=O)N1c2ccccc2C(C)=CC1(C)C` the inhibition was 3%. For `CCOC(=O)C1=C(C)N=c2s/c(=C/c3ccc(-c4cccc(Cl)c4)o3)c(=O)n2C1c1ccc(OC)c(OC)c1` (stereo not drawn), the inhibition was 52% (active). With `O=C(Nc1ccc(-c2nc3ccccc3[nH]2)cc1)c1cc2ccccc2o1` the inhibition was 51% (active). For `Cc1cc2c(cc1C)CN(c1cccc(C(=O)N/N=C/c3ccc(N(C)C)cc3)c1)C2`, the inhibition was 47%.
